# The list is not random: actives were taken first. Their share in the collection is about 21%.
# DT40 TDP1 no CPT: qHTS for Inhibitors of human tyrosyl-DNA phosphodiesterase 1 (TDP1): qHTS in cells in absence of CPT. Potency, µM (titrated, usually from 46.2 µM), inactives show at the top dose activity change, negative = growth inhibition, most hits filed as inhibitors. AID 686978, 2013. hit rate 15% among 420,000. DT40 Tdp1-/- hTDP1 cells, no CPT, ATP luminescence, 48 h; also: potency is read from the fitted curve at half-maximal effect; % is scaled to controls: 0 for no effect and ±100 for the full control effect; nearly all actives have a fitted effect of over 55% in size
#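 Readout: luminescence from CellTiter-Glo after 30 min in the dark at RT. Cells: DT40 Tdp1-/- with stable hTDP1, 400/well. Exposure: compounds alone, ≥48 hr, 37 °C.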
# ClpP mod: qHTS Assay for Activators of ClpP; ATP-dependent Clp protease proteolytic subunit (Bacillus subtilis (strain 168)), P80244; purified B. subtilis ClpP, FRET peptide cleavage, 20 min; Potency, µM (top dose mostly 57.5 µM), for the others: top-dose activity change, negative = active; hit rate 1.9% among 340,000; AID 651965, 2013; active = well fitted falling curve with a large enough effect; inconclusive = small, poorly fitted or top-dose-only effect; inactive = no such curve, though single readings can be large or run the other way; also: potency is read from the fitted curve at half-maximal effect; the source files actives as falling curves though it sought activators and does not explain the sign; nearly all actives have a fitted effect of over 65% in size
# Target sequence (P80244 whole entry, looked up): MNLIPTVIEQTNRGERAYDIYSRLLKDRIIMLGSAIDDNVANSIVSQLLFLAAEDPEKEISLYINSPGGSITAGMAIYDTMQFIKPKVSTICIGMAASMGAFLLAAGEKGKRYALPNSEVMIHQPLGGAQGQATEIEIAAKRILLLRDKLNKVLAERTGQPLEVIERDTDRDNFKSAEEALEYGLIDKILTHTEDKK
#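 Purified B. subtilis ClpP, 10 microg/mL final in Tris/HCl pH8 with KCl, BSA, glycerol and Tween-20, cleaved an Abz/nitrotyrosine-quenched decapeptide. Fluorescence (ex 320, em 430) was read at 0 and 20 min at room temperature. Delta was normalized to 5.8 microM ADEP and DMSO/no-enzyme controls.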
# D3 ag: D3 dopamine receptor (human) agonism | P35462 | D3R DiscoveRx beta-arrestin cells, luminescence, 90 min | max activation, % | hit rate 0.58% among 410,000 | AID 652048; in the data active = max activation above about 30%; also: 0% is about no effect
#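 Cells at 1500/well, incubated overnight, then treated with pinned compounds (dopamine as control) for 90 min at 37 degrees C. DiscoveRx reagent added for 30 - 60 minutes at room temperature; luminescence read.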
# IL-1B inflam inh: inflammasome signaling inhibition, IL-1 beta readout; THP-1 LPS/ATP IL-1B secretion, AlphaLISA, 16 h; stronger effect = lower value; activity change, % at 57.5 µM; hit rate 4.7% among 360,000; in the data active = activity change below about -50%; inconclusive = mostly about -30% to -49%; also: % is scaled to controls: 0 for no effect and ±100 for the full control effect
#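 THP-1 cells pretreated 1 hr with compounds (up to 57.5 uM final), then stimulated with LPS (250 ng/mL final) plus ATP (1.25 mM final); secreted IL-1B measured by AlphaLISA after 16 hr, decreased signal indicating inhibition.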
# DT40 TDP1 CPT: growth inhibition of DT40 Tdp1-/-;hTDP1 cells with camptothecin (screen for TDP1 inhibitors); chicken DT40 Tdp1-/-;hTDP1 cells + 20 nM CPT, ATP luminescence, 48 h; Potency, µM (top dose mostly 46.2 µM), for inactives: top-dose activity change, negative = growth inhibition, most hits filed as inhibitors; hit rate 12% among 420,000; AID 686979; also: potency is read from the fitted curve at half-maximal effect; % is scaled to controls: 0 for no effect and ±100 for the full control effect; nearly all actives have a fitted effect of over 55% in size
#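 Chicken DT40 Tdp1-/- cells stably complemented with human TDP1 were seeded at 400 cells/well in medium containing 20 nM camptothecin, exposed to pin-transferred compounds, and grown at 37 °C for at least 48 hr. Viability was read as ATP luminescence.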
# D3 antag: antagonists of human D3 dopamine receptor; P35462; D3R cells, DiscoveRx beta-arrestin luminescence, antagonist mode; stronger effect = lower value; max response, negative = inhibition, %; hit rate 2.5% among 360,000; AID 652054; in the data active = max response below about -50%; inconclusive = no clear call, values can overlap the other calls; also: % is scaled to controls: 0 for no effect and ±100 for the full control effect
#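 Cells expressing the human receptor were seeded at 1500 cells/well, incubated overnight at 37 degrees C in 5% CO2, then exposed to library compounds with dopamine controls for 90 minutes at 37 degrees C before luminescent detection.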
# The depositor's hits bear a star; ? = inconclusive; . = no result shown. Unless noted, calls follow the shape of the dose curve; as a rule, active = well fitted inhibition curve with a large enough effect; inconclusive = small, poorly fitted or top-dose-only effect; inactive = flat fitted curve, though single readings scatter.
SMILES,DT40 TDP1 no CPT,ClpP mod,D3 ag,IL-1B inflam inh,DT40 TDP1 CPT,D3 antag
COc1ccc(-c2cc(C(F)(F)F)nc(SCCC(=O)N3CCCC3)n2)cc1,?,?,0,-52*,?,-2
CC(C)(C)C(=O)Nc1nnc(SCC(=O)NC2CC2)s1,-8%,.,-7,1,35%,1
COc1ccc(S(=O)(=O)NCC2CCCN(Cc3ccc(O)cc3)C2)cc1 (configuration not stated),21%,0%,2,-1,-7%,4
CCN1C(=O)C(CC(=O)Nc2ccc(OC)cc2)N(CCCN2CCN(c3ccc(OC)cc3)CC2)C1=S (configuration not stated),16µM*,.,-14,-30,21µM*,-30
COc1cc(C(F)(F)F)c(C(=O)N(C)Cc2cccc(Cl)c2)cn1,?,2%,6,11,-22%,3
CCCCOc1ccc(C(=O)Nc2cccc(-n3cnnn3)c2)cc1OC,-26%,-2%,1,15,-32%,-13
C[C@H]1NCc2cc(-c3ccc4c(=O)c(C(=O)O)cn(C5CC5)c4c3OC(F)F)ccc21,-14%,.,5,.,-23%,.
CCn1c(NC(=O)c2ccc(COc3ccc(C)cc3[N+](=O)[O-])o2)nc2ccccc21,?,-1%,37*,-11,16µM*,10
Nc1nc2ccccc2cc1C(=O)NCc1ccc(Cl)cc1Cl,5.8µM*,5%,-11,30,16µM*,-1
C[C@@H]1CN([C@@H](C)CO)S(=O)(=O)c2ccc(Br)cc2O[C@H]1CN(C)C(=O)C1CCCCC1,16µM*,-1%,-4,-30,26µM*,-13
O=C1C(Nc2ccccc2)=CC(c2ccc(Br)cc2)N1c1ccccc1 (configuration not stated),-23%,-1%,3,.,?,.
O=C(c1cccc(F)c1)N1CCC2(CCN(Cc3ccncc3)CC2)CC1,-23%,.,.,.,11%,.
COc1ccc(-c2noc(CCC(=O)NCCc3ccccc3)n2)cc1OC,-10%,-1%,-4,5,-21%,2
CCOc1ccc(C(=O)Nc2ncccc2Cl)cc1,-11%,2%,-2,-15,-5%,-8
COc1ccc(NS(=O)(=O)c2cc(NC(=O)CCc3ccc(OC)c(OC)c3)ccc2N2CCOCC2)cc1,5%,0%,-2,-12,-28%,-16
C=C1C(=O)O[C@@H]2[C@H]1CC[C@H](C)[C@]1(O)CCC(=O)[C@@]21C,?,0%,2,-69*,23µM*,-3
Cc1ccc2nc(NCc3ccccc3)c(C=NCc3ccccc3)c(=O)n2c1,-23%,.,7,13,1%,18
CC(=O)N1CCc2c(sc3c2c(=O)n(Cc2ccccc2)c(=O)n3Cc2ccc(Cl)cc2)C1,29µM*,1%,1,.,?,.
CCN1C(=O)CC(SC2CC(=O)N(CC)C2=O)C1=O (configuration not stated),8.2µM*,-2%,6,-2,3.7µM*,-9
Cc1cccc(C(=O)N2CCN(CCNC(=O)C(=O)Nc3ccc(F)cc3)CC2)c1,?,.,-14,-12,2%,11
Cc1ccc(N2CCN(C(C(=O)Nc3c(C)cccc3C)c3cc4ccccc4o3)CC2)cc1 (configuration not stated),13µM*,-1%,5,4,13µM*,-5
CCOC(=O)/C=c1/s/c(=C/c2ccc3cc(OC)ccc3c2)c(=O)n1CC(=O)NCC1CCCO1 (configuration not stated),10µM*,.,11,0,16µM*,0
Cc1cc(NC(=O)c2ccc([N+](=O)[O-])cc2Cl)no1,8%,-4%,-3,-21,-21%,0
Cc1cc(C)cc(OC(=O)C23CCC(C)(C(=O)O2)C3(C)C)c1 (configuration not stated),-20%,.,-5,15,2%,3
Cc1c(NC(=O)c2cc3ccccc3o2)c(=O)n(-c2ccccc2)n1C,0%,-2%,0,21,-1%,8
COc1ccccc1NC(=O)COC(=O)c1[nH]c(=O)[nH]c(=O)c1N,7%,-23%,-10,28,-4%,?
